Screens: PubChem BioAssay, NMMLSC
Sampled rows, rich in hits. Any-hit rate of the full collection: about 1.7%.
FPRL1 binder: human FPRL1 ligand, with FPR counter-screen; inhibition, % (test concentration not listed); 24,000 tested, 0.3% active; FPRL1-expressing cells, fluorescent ligand binding inhibition, flow cytometry
Target sequence (P25090 whole entry, looked up): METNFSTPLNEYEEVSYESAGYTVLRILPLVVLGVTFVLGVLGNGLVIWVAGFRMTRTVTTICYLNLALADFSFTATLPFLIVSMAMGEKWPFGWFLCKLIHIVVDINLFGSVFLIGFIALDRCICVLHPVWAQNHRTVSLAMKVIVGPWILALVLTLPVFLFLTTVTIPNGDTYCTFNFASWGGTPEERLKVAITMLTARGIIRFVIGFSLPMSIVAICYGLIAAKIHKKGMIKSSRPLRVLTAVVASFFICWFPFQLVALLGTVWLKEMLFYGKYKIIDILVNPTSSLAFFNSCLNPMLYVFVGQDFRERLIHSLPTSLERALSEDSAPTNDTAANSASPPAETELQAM
Prostate diff: activators of LNCaP prostate cell differentiation; flow cytometry side scatter, 4 d; side scatter shift, % at 10 µM; 24,000 tested, 0.56% active; AID 795;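 active means side scatter shift above 30%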;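 further: androgen-responsive LNCaP prostate cancer cells in charcoal-stripped serum medium; higher shift means more granular cells and more differentiation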
FPR binder: ligands of human FPR, also counter-screen for FPRL1 ligands; P21462; FPR-expressing cells, fluorescent ligand binding, flow cytometry; inhibition, % (concentration not given with the values); 24,000 tested, 0.74% active; AID 440
A number is an active result; 0 = inactive; - = not tested or not shown. Unless noted, no stated cut-off is given here; in the data, active means inhibition above about 30%; inconclusive means no clear call, values can overlap the other calls; inactive means below that.

SMILES | FPRL1 binder | Prostate diff | FPR binder
COc1ccccc1-c1cc(C(=O)N2CCN(c3ccccc3OC)CC2)no1 | 0 | 0 | 0
C=CCNS(=O)(=O)c1nc(C)c(Cl)c(C)c1C#N | 0 | 0 | 0
CC(=O)OCCNc1cc(N2CCN(C)CC2)c2noc3c2c1C(=O)c1ccccc1-3 | 53 | 0 | 0
Cc1[nH]nc2c1C(c1ccccc1)C1=C(CC(C)(C)CC1=O)N2 (stereo unspecified) | 0 | 0 | 0
Cc1cc(C)cc(OCC(=O)Nc2cccc(-c3nc4ncccc4o3)c2)c1 | 0 | 0 | 0
O=C(NC1CCCC1)c1sc(=S)n2c1[nH]c(=O)c1ccccc12 | 0 | 0 | 95
CCNC(=O)N(C(=O)NCC)n1c(C)nnc1C | 0 | 0 | 0
CCOc1ccccc1CN(Cc1ccco1)S(=O)(=O)c1ccc(-n2cnnn2)c(OC)c1 | 0 | 0 | 0
COc1ccc(C2/C(=C(/O)c3ccccc3)C(=O)C(=O)N2CC(C)O)c(OC)c1 (stereo unspecified) | 0 | 0 | 42
COc1ccc(OC)c(C2/C(=C(/O)c3ccc(C)cc3)C(=O)C(=O)N2Cc2ccco2)c1 (stereo unspecified) | 0 | - | 0
C=CCn1c(SCCCC)nc(O)cc1=O | 0 | 0 | 56
O=C(C1=C(O)C(=O)N(Cc2ccco2)C1c1ccccc1)c1cccs1 (stereo unspecified) | 0 | - | 71.3
CCCCCNC(=O)c1ccc2c(=O)[nH]c3c(C(=O)NCC4CCCO4)sc(=S)n3c2c1 (stereo unspecified) | 0 | 0 | 40
O=C(CN1C(=O)CCS(=O)(=O)c2ccccc21)Nc1cccc(F)c1 | 0 | 0 | 0
Cc1ccc(/C(O)=C2/C(=O)C(=O)N(CCCn3ccnc3)C2c2ccccn2)cc1 (stereo unspecified) | 0 | - | 0
CC1CCN(c2nc3c(c(=O)[nH]c(=O)n3C)n2CCSc2ncccn2)CC1 | 0 | 0 | 0
Cc1ccc(S(=O)(=O)NCCC(=O)NC2CCCC2)cc1 | 0 | 0 | 0
CCCNC(=O)NC(C(=O)OC)C12CC3CC(CC(C3)C1)C2 (stereo unspecified) | 0 | 0 | 0
Cc1ccccc1-c1nc(CN2CCC(C(=O)NC3CCN(Cc4ccccc4)CC3)CC2)c(C)o1 | 0 | 48.0 | 0
O=C1CC(N2CCN(C3CCc4ccccc4C3)CC2)C(=O)N1c1ccccc1 (stereo unspecified) | 0 | 0 | 0
Cc1ccccc1-c1nc(CN2CCC(C(=O)O)CC2)c(C)o1 | 0 | 0 | 0
Cc1cc(N2CCOCC2)nc2ccc(NC(=O)C3CCC(C)CC3)cc12 (stereo unspecified) | 0 | 0 | 0
CCC(Sc1nc2c(c(=O)[nH]1)CCC2)C(=O)Nc1cccc(OC)c1 (stereo unspecified) | 0 | 0 | 62
COc1ccccc1C(=O)N(Cc1nc(-c2ccc(Cl)cc2)no1)C(C)C | 0 | 0 | 0
CCSc1nc(O)c(C2OC(=O)c3c2ccc(OC)c3OC)c(=O)n1-c1ccccc1 (stereo unspecified) | 0 | 0 | 34.3
SMILES | FPRL1 binder | Prostate diff | FPR binder
COC(=O)C1(S(=O)(=O)c2cccc3nsnc23)CC1 | 83.5 | 0 | 32.8
COCCSc1nnc(NC(=O)CSCc2ccccc2)s1 | 0 | 0 | 0
CCN1CCN(c2cc(C)c3cc(NC(=O)c4ccc(Br)o4)ccc3n2)CC1 | 0 | 53.0 | 0
O=C(NC1CC2CCC1C2)C1COc2ccccc2O1 (stereo unspecified) | 0 | 0 | 0
CCOC(=O)N1CCC(NC(=O)c2cc(C(=O)Nc3ccc(OC)c(OC)c3)ccc2CO)CC1 | 33.7 | 0 | 0
CC(=O)C1=C(O)C(=O)N(Cc2ccco2)C1c1ccc(F)cc1 (stereo unspecified) | 0 | 0 | 0
COC(=O)C(c1cc(OC)c(O)c(OC)c1)(N1CCNC(C)C1)C(F)(F)F (stereo unspecified) | 0 | 0 | 0
Cn1c(=O)oc2cc(S(=O)(=O)N3CCCC(C(=O)NCc4cccs4)C3)ccc21 (stereo unspecified) | 0 | 0 | 0
CCOC(=O)c1cnc2nc(C)[nH]n2c1=O | 0 | 0 | 0
COc1ccc(CCNC(=O)C2CCN(Cc3nc(-c4ccccc4C)oc3C)CC2)cc1OC | 0 | 0 | 0
COc1ccc(/C(O)=C2\C(=O)C(=O)N(Cc3ccco3)C2c2cc(OC)ccc2OC)cc1 (stereo unspecified) | 0 | - | 0
CCOC(=O)N1CCC(NC(=O)c2cc(C(=O)Nc3cccc(OC)c3)ccc2CO)CC1 | 0 | 0 | 0
O=C(O)CCC(=O)NC1CCCCC1NC(=O)CCC(=O)O (stereo unspecified) | 0 | 0 | 0
COc1ccc(OC)c(C2/C(=C(/O)c3ccccc3)C(=O)C(=O)N2Cc2ccco2)c1 (stereo unspecified) | 0 | - | 92
Cc1cc(N2CCC(N(C)C3CCCC3)CC2)nc2cc(O)ccc12 | 0 | 44 | 0
CCn1c(C(=O)NCc2cccnc2)cc2sc(Cl)cc21 | 0 | 0 | 0
